We go through 57 compounds from PubChem BioAssay AID2384 (Southern Research Specialized Biocontainment Screening …, 2010).

Each structure is given as a SMILES string. Among all 2,300 compounds or so, about 1,100 (48%) were called active. The rule behind the calls is not given here. So high a share suggests a set chosen from earlier hits. Some of the results follow. Measured potencies and affinities stand elsewhere.

A short description of the test: S. typhi counter-screen signal inhibition – fluorescence, 4 h, counter-screen for PhoP regulon inhibitor project, dose response (AID 2384). The note with it: S. typhi GFP reporter counter-screen; series mostly up to 150 µM; inhibition: at the top concentration.
By inhibition is commonly meant the change of the read-out against control, counted positive when it falls. In the case of `CC1Cc2ccccc2N1C(=O)CN1C(=O)C(=O)N(Cc2ccccc2)C1=O` (configuration not stated), the “inhibition” value is -9.75% (inactive).

On to `Cc1c(/C=N/NC(=O)c2sc3ccccc3c2Cl)cnn1C`, for which the “inhibition” value is 10.8% (inactive). As for `Cc1c(/C=N/NC(=O)c2ccc3c(c2)OCO3)cnn1C`, the figure is 12.9% (inactive); as for `N#CC1=C2N=C(N)c3ccccc3N2C2=C(C(=O)CCC2)C1c1cccc(Cl)c1` (configuration not stated), -19.9% (inactive); as for `CC(C(=O)c1ccc2ccccc2c1)N1CCCCC1` (configuration not stated), 36.4% (inactive).

Consider `c1ccc2oc(-c3ccc(Nc4nc(N5CCCCC5)nc(N5CCOCC5)n4)cc3)nc2c1`, for which the “inhibition” value was 8.13% (inactive). As to `CCOc1ccccc1NC1=NC2CS(=O)(=O)CC2S1` (configuration not stated), the “inhibition” value is -10.3% (inactive).

In the case of `CC(C)c1cc(C(=O)Nc2ccc3c(c2)OCO3)no1`, the “inhibition” value is 9.74% (inactive).

Turning to `CCOC(=O)c1sc(N)c(C(=O)OC)c1C`, the “inhibition” value was -13.7% (inactive). As for `S=C1SCN(Cc2cccnc2)CN1Cc1cccnc1`, the figure is 25% (inactive); as for `CC(OC(=O)Cc1coc2cc3c(cc12)CCC3)C(=O)NCc1ccc2c(c1)OCO2` (configuration not stated), 5.64% (inactive). The result for `Cc1ccc(NC(=O)CN(C)C(=O)Cn2ccsc2=N)cc1` reads 27.2% (inactive); that for `O=C(NC(C(=O)c1ccccc1)n1c(=O)cc[nH]c1=S)c1ccccc1` (configuration not stated), 16.6% (inactive).

`CCSc1nc(C)cc(C)c1S(=O)(=O)c1ccccc1C`: the “inhibition” value is 1.56% (inactive).

Regarding `CCN(CC)CCSc1nnc2c3ccccc3n(Cc3ccccc3)c2n1`, the “inhibition” value was 16.3% (inactive).

For `O=C1SC(c2ccccc2)=C/C1=C\N1CCCCC1`, the “inhibition” value was 31.5% (inactive). As for `Cc1cc(C)n(-c2nc3ccccc3nc2N2CCN(C(=O)c3ccc(F)cc3)CC2)n1`, the figure is 10.4% (inactive).

As to `O=C(CCNS(=O)(=O)c1cccc2nonc12)N1CCN(c2cccc(Cl)c2)CC1`, the “inhibition” value is -12.9% (inactive). The result for `Cc1c(C=O)c2ccccn2c1C(=O)c1ccccc1` reads 0.47% (inactive); that for `CCCCC(=O)Nc1ccc2c(c1)C(=O)NC2=O`, -15.3% (inactive); that for `CCOC(=O)COc1cccc2c(=O)n(CC(=O)N3CCCCC3)ccc12`, 3.71% (inactive). The result for `COc1cccc(-c2cc(C(=O)O)[nH]n2)c1` reads -27.4% (inactive); that for `COc1nc(N(C#N)CC(N)=O)nc(N2CCCC2)n1`, -14.2% (inactive); that for `COc1ccc(CSCCN)cc1Cl`, 38% (inactive). As for `CCOC(=O)c1c(CSC(=N)N)n(C)c2cc(Br)c(OC(C)=O)cc12`, the figure is 38.3% (inactive). `COC(=O)c1cc(CSC(=N)N)ccc1OCCC(C)C`: the “inhibition” value is 3.72% (inactive).

Regarding `CCCCOc1ccc(CN=C(N)N)cc1Cl`, the “inhibition” value was 23.5% (inactive). As for `CCOC(=O)c1cccc(NC(=O)c2cccs2)c1`, the figure is -4.52% (inactive); as for `Cn1cnc2cc(NC(=O)c3cccs3)ccc21`, 28.9% (inactive).

With `CCN(CC)CCNc1nc(-c2ccc(OC)cc2)c(-c2ccc(OC)cc2)s1`, the “inhibition” value is 27.2% (inactive). As for `COc1ccc(CC(=O)N(Cc2cc3cc(OC)ccc3[nH]c2=O)C(C)C)cc1`, the figure is 17.3% (inactive); as for `CC(=O)c1cccc(NC(=O)CCC2CCCC2)c1`, 27.3% (inactive). As for `CCC(=O)Nc1nnc(-c2ccco2)o1`, the figure is 8.68% (inactive).

As for `Cc1cc(=O)n(CC(C)C)c(O)c1C#N`, the “inhibition” value was -31.6% (inactive). The result for `S=C1NCN(C2CCCCC2)CN1c1ccccc1` reads 9.4% (inactive); that for `CCc1nccc2c1[nH]c1ccccc12`, -35.1% (inactive); that for `C=CCOc1ccc(-c2n[nH]c(=S)o2)cc1`, 18.3% (inactive).

In the case of `O=C1c2ccccc2C2=Nc3ccccc3SC(c3ccccc3F)C12` (configuration not stated), the “inhibition” value was 12.1% (inactive). `Cc1cccc(NS(=O)(=O)c2ccc3c(c2)OCCO3)c1`: the “inhibition” value is 1.33% (inactive). Consider `COc1ccc(NC2=Nc3ccccc3CC2)cc1`, for which the “inhibition” value is 12.3% (inactive). The result for `c1ccc(CNc2nc(-c3ccccn3)nc3ccccc23)cc1` reads 12% (inactive).

For `Cc1ccc(Cn2c(=N)c(C(=O)NCc3ccco3)cc3c(=O)n4ccccc4nc32)cc1`, the “inhibition” value is 12% (inactive). Regarding `CN(CCO)CC(O)Cn1cnc2c1c(=O)n(C)c(=O)n2C` (configuration not stated) (tested in a mixture with another compound), the “inhibition” value was 23.2% (inactive). Regarding `COc1ccc(N2CCN(C(=O)c3cc4c(s3)-c3ccccc3S(=O)(=O)C4)CC2)cc1`, the “inhibition” value was -5.98% (inactive). In the case of `c1ccc(-c2nnc(-c3c[nH]c4ccccc34)nc2-c2ccccc2)cc1`, the “inhibition” value was 3.86% (inactive).

With `O=c1oc2ccccc2c(O)c1C(c1ccccn1)c1c(O)c2ccccc2oc1=O`, the “inhibition” value was -5.58% (inactive). Regarding `CC(C)(C)n1nc2c(c1NC(=O)Cc1cccs1)CSC2`, the “inhibition” value was 4.74% (inactive). As for `COC(=O)c1ccc(S(=O)(=O)N2CCC(c3nc4ccccc4o3)CC2)cc1`, the figure is -17.6% (inactive). As for `CN(C)CCCN(C(=O)c1cc2cc([N+](=O)[O-])ccc2s1)c1nc2cc3c(cc2s1)OCCO3`, the figure is -3.58% (inactive). For the compound `CCCCN(C)C(=O)c1ccc(S(=O)(=O)N2CCOCC2)cc1`, the “inhibition” value is -3.07% (inactive).

As for `O=C(NCc1cccnc1)C1c2ccccc2C(=O)N1Cc1ccccc1` (configuration not stated), the “inhibition” value was -11.2% (inactive). As for `CCOC(=O)c1c(C)sc2c1N(C(C)=O)c1cc(Cl)ccc1S2`, the figure is 4.79% (inactive). As for `NC(=O)c1c(NC(=O)CSc2nc(N)cc(=O)[nH]2)sc2c1CCCC2`, the figure is 5.04% (inactive); as for `CCOc1ccc(NC(=O)CN(C)C(=O)c2ccccc2CCc2ccccc2)cc1OCC`, 1.33% (inactive); as for `O=C(CC(=O)NCc1ccccc1)NCc1ccccc1`, -7.97% (inactive). The result for `CCOCCCNC(=O)CN1CCN(Cc2ccccc2C)C1=O` reads -28.5% (inactive). As for `COC(=O)C1C(=O)C2=C(CC1C)Nc1ccccc1NC2c1ccc(C)s1` (configuration not stated), the “inhibition” value was -6.97% (inactive).
